The whole screen tested about 62,000 compounds, of which about 80 (0.1%) were called active. Not all results are given here. Potency and affinity values are given separately. Values without a mark were called inactive. How the calls were made is not given here.
What follows are compounds tested against Ephrin type-A receptor 4 (Mus musculus) (UniProt Q03137) (assay: EphA4 ligand-binding antagonists – biochemical, colorimetric, mouse EphA4, primary screen (AID 689)). Conditions: EphA4-AP binding to KYL peptide, pNPP A405, at 10 µM, stronger effect = higher value.
Ephrin type-A receptor 4 (Mus musculus), sequence (Q03137 whole entry, looked up): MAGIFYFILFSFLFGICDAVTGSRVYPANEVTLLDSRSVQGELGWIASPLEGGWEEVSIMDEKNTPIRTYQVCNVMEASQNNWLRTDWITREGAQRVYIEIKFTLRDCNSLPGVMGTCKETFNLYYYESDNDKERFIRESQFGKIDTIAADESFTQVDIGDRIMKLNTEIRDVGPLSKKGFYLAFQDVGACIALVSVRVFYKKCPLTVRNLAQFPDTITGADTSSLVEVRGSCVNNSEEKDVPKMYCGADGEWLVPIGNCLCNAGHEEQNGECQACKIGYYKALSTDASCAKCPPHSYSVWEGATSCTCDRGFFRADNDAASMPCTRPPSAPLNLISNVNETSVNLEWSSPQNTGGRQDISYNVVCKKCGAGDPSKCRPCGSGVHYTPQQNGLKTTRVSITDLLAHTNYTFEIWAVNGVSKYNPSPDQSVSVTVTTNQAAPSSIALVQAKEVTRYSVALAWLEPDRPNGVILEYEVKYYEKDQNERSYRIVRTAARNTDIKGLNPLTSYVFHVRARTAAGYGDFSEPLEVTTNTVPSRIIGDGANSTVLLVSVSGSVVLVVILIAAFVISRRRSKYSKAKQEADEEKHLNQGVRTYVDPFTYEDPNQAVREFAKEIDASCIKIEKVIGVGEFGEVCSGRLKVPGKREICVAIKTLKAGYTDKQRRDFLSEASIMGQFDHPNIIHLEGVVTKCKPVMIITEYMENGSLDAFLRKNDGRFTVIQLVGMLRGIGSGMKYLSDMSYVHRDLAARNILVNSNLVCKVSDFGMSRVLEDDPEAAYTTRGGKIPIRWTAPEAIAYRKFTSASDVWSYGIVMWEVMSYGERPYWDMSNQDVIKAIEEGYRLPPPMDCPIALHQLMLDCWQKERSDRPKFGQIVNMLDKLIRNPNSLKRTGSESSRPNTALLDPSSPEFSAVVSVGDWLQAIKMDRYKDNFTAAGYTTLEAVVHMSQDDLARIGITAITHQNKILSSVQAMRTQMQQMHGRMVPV
In the case of `CCN(Cc1ccccc1)C(=O)c1ccc([N+](=O)[O-])cc1`, the inhibition is reported as 1.5% [this sample at 5 µg/mL].
Work on `Nc1ccc(N(c2ccccc2)c2ccc(N)cc2)cc1` yielded an inhibition of 5.1%.
In the case of `CCOc1ccc(S(=O)(=O)N(CC(=O)Nc2ccccc2C)c2ccc(C)cc2)cc1`, the inhibition is reported as 2% [this sample at 5 µg/mL].
For `Cc1cccc2sc(NC(=O)c3ccc(Cl)s3)nc12`, the inhibition was -3.3%.
With `Cc1cccc2sc(NC(=O)c3ccccc3C(=O)O)nc12` the inhibition was -11.2% [this sample at 5 µg/mL].
Work on `CCOC(=O)C(O)(CCC(O)(C(=O)OCC)C(=O)OCC)C(=O)OCC` yielded an inhibition of -4.3%.
In the case of `O=C1CCC(C23CC4CC(CC(C4)C2)C3)=NN1`, the inhibition is reported as -8.4% [this sample at 5 µg/mL].
`Oc1ccc(-c2cn3c(n2)SCC3)cc1` was tested, and the inhibition was 4.1%.
With `Cc1nc(-c2ccc(O)c(O)c2)cs1` the inhibition was 1.8%.
`Cc1onc(-c2ccccc2Cl)c1C(=O)Nc1ccc(N2CCOCC2)cc1` showed an inhibition of 1.6%.
Work on `O=C1c2nc3ccccn3c2C(=O)N1Cc1ccccc1` yielded an inhibition of 6.8%.
In the case of `CCOc1ccc(S(=O)(=O)N(CC(=O)O)c2ccccc2)cc1`, the inhibition is reported as 0.2%.
Compound `Cc1ccc(N(CC(=O)N/N=C/c2ccco2)S(=O)(=O)c2ccccc2)cc1` has an inhibition of 15.6%.
`Cc1ccc(-c2nc3ncccc3o2)cc1NC(=O)COc1ccccc1` gave an inhibition of 4.8%.
`CCOC(=O)c1cnc2c(OC)cccc2c1N1CCN(c2ccccc2OC)CC1` gave an inhibition of 3.2%.
Compound `Cc1cccc(Cn2cc(/C=C/[N+](=O)[O-])c3ccccc32)c1` has an inhibition of 40.7%.
`O=[N+]([O-])/C=C/c1cn(Cc2ccc(F)cc2)c2ccccc12` was tested, and the inhibition was 30.9%.
With `Cc1ccc(NC(=O)N2Cc3ccccc3CC2C(=O)NC(C)(C)C)cc1` (stereo not drawn) the inhibition was 1%.
With `O=C(/C=C/c1ccc2c(c1)OCO2)c1ccc(Br)cc1` the inhibition was 3.2% [this sample at 5 µg/mL].
For `CNc1ccc(Br)cc(C(=O)/C=C/c2ccc3c(c2)OCO3)c1=O`, the inhibition was 32.2%.
Compound `CCOC(=O)c1sc(NC(NC(=O)c2ccco2)(C(=O)OC)C(F)(F)F)nc1C` (stereo not drawn) has an inhibition of 4.3%.
For `CCN1/C(=C/C(C)=O)Sc2ccccc21`, the inhibition was -0.8% [this sample at 5 µg/mL].
With `CCN1/C(=C/c2ccc3ccccc3[n+]2CC)C=Cc2ccccc21` the inhibition was 2%.
Work on `Cn1c(=O)[nH]c(=O)c2c1nc(CN1CCN(c3cccc(Cl)c3)CC1)n2CCN1CCOCC1` yielded an inhibition of 8.6%.
Work on `O=C(c1sc2ccccc2c1Cl)N(Cc1ccco1)C1CCS(=O)(=O)C1` (stereo not drawn) yielded an inhibition of -4.2%.
`COc1ccccc1C1C(C(N)=O)=C(C)Nc2nc(-c3ccccc3Cl)nn21` (stereo not drawn) gave an inhibition of -24.8%.
Work on `Cc1cc(/C=C2\SC(=S)NC2=O)c(C)n1C1CC1` yielded an inhibition of 9.1%.
For `Cc1cc(C=C2C(=O)N(C)C(=O)N(C)C2=O)c(C)n1C`, the inhibition was 3.4% [this sample at 5 µg/mL].
For `O=C(c1ccccc1)N1CCN(C(=O)C23CC4CC(CC(C4)C2)C3)CC1`, the inhibition was -9.8%.
In the case of `O=C1c2ccccc2NC(c2ccc(Cl)c(Cl)c2)N1Cc1ccccc1` (stereo not drawn), the inhibition is reported as 7.9% [this sample at 5 µg/mL].
In the case of `Cc1ccc(C)c(S(=O)(=O)Nc2ccccc2)c1`, the inhibition is reported as 5.9% [this sample at 5 µg/mL].
`CCOc1cc(C(=S)N2CCOCC2)ccc1OS(=O)(=O)c1ccc(NC(C)=O)cc1` was tested, and the inhibition was -6.9%.
With `Cc1occc1-c1nnc(SCC(=O)c2c[nH]c3ccccc23)n1C` the inhibition was 0.9%.
`Cc1cccc(C)c1NC(=O)CSc1nnc(-c2ccoc2C)n1C` was tested, and the inhibition was -4.3%.
Compound `Cn1c(SCC(=O)NC2CCCC2)nc2cccnc21` has an inhibition of -0.5%.
Work on `Cc1c(C(=O)NCCc2ccccc2)oc2ccc(S(=O)(=O)N3CCC4(CC3)OCCO4)cc12` yielded an inhibition of -4.2%.
Work on `COc1ccc(CNC(=O)c2ccc(S(=O)(=O)N3CCCC3)cc2)cc1OC` yielded an inhibition of -5.4%.
Compound `Cc1cc2cc(CNC(=O)C3CC3)ccc2n1C` has an inhibition of -5.8%.
With `COc1ccccc1NC(=O)Cc1csc(N)n1` the inhibition was 3.7%.
`CCCCN(CCCC)c1nc2ccccc2nc1C(C#N)C(=O)NCCCOC` (stereo not drawn) was tested, and the inhibition was 13.6%.
Work on `CCCCN(C)C/C(O)=C(\C#N)c1nc(-c2ccccc2)cs1` yielded an inhibition of -4.9%.
In the case of `Cc1c(NC(=O)c2ccc(CSc3ccc(Cl)cc3)cc2)c(=O)n(-c2ccccc2)n1C`, the inhibition is reported as -7.2% [this sample at 5 µg/mL].
For `Cc1ccc2c3c1C(=O)C(=O)N3C(C)(C)CC2C` (stereo not drawn), the inhibition was -4.8%.
With `O=C(COc1ccc(Cl)cc1)N(c1ccccc1)c1ccccc1` the inhibition was 5.1% [this sample at 5 µg/mL].
`Cc1cccc(OCC(=O)N/N=C/c2cn[nH]c2-c2ccc(Cl)c(Cl)c2)c1` was tested, and the inhibition was -6.5%.
With `CCOC(=O)c1c(C)nc2c(c1-c1ccccc1)C(=O)c1ccccc1-2` the inhibition was -4.1%.
With `CCOC(=O)c1ccc(COC(=O)c2ccc3c(c2)-c2ccccc2C3=O)cc1` the inhibition was -10.7%.
For `CC(CCc1ccccc1)NC(=O)c1cncc(Br)c1` (stereo not drawn), the inhibition was 1.4%.
In the case of `CCOC(=O)c1c(C)oc2c1c(C=NCC1CCCO1)c(O)c1ccccc12` (stereo not drawn), the inhibition is reported as -5.6%.
Compound `CCOC(=O)c1c(C)oc2c1c1c(c3ccccc32)OCN(Cc2ccccn2)C1` has an inhibition of 4.9%.
For `Cn1c(NCc2c[nH]c3ccccc23)nc2ccccc21`, the inhibition was -8.4%.
Work on `CCOC(=O)c1csc(NC(=O)CSc2nnnn2CC)n1` yielded an inhibition of -8.3%.
For `Cc1ccc(S(=O)(=O)N2CCSC2c2ccco2)cc1` (stereo not drawn), the inhibition was -2%.
For `CCOCCCn1c(SCC(=O)NCc2ccco2)nc2c(sc3ccccc32)c1=O`, the inhibition was 7.8%.
`Oc1c(C(Nc2ccccn2)c2ccccn2)ccc2cccnc12` (stereo not drawn) gave an inhibition of 6.9%.
Compound `Cc1ccc2ccc(C(Nc3ccccn3)c3ccccc3)c(O)c2n1` (stereo not drawn) has an inhibition of 18.4%.
In the case of `CC(=NCCc1ccccc1)C1=C(O)CCC1=O`, the inhibition is reported as -2.3%.
Work on `COc1ccccc1NC(=O)CSc1nnc(-c2ccco2)n1Cc1ccco1` yielded an inhibition of -25.5%.
With `COc1cccc(-c2nnc3sc(-c4ccccn4)nn23)c1` the inhibition was -6.2%.
Work on `Cn1c(=O)oc2cc(S(=O)(=O)N3CCN(c4cccc(Cl)c4)CC3)ccc21` yielded an inhibition of -5.3%.
`O=C1/C(=C/c2ccc(I)o2)SC(=S)N1Cc1ccccc1` was tested, and the inhibition was -12.6% [this sample at 5 µg/mL].
For `Cc1ccc(/C=C2\SC(=S)N(Cc3ccccc3)C2=O)o1`, the inhibition was -10.8%.
In the case of `CC1(C)CC(NC(=O)c2coc(=O)c(Br)c2)CC(C)(C)N1`, the inhibition is reported as -9.8%.
In the case of `O=C(c1coc(=O)c(Br)c1)N1CCCc2ccccc21`, the inhibition is reported as 21.7%.
Compound `O=C(CSCc1ccccc1Cl)NNC(=S)Nc1ccccc1` has an inhibition of -12.3%.
For `CCOc1cc(/C=C2\SC(=S)N(Nc3ccccc3)C2=O)ccc1O`, the inhibition was 16.9%.
For `COc1cc(/C=C2\SC(=S)N(Nc3ncc(C(F)(F)F)cc3Cl)C2=O)ccc1O`, the inhibition was 46.2%.
In the case of `COc1cc(/C=C2/SC(=S)N(CC(=O)Nc3cccc(C(=O)O)c3)C2=O)cc(OC)c1OC`, the inhibition is reported as -3.5% [this sample at 5 µg/mL].
With `O=C1/C(=C/c2ccc(F)cc2)SC(=S)N1Nc1ncc(C(F)(F)F)cc1Cl` the inhibition was -6.5%.
For `CC(=O)NCCNC(=O)[C@H](Cc1ccccc1)NC(=O)c1cccs1`, the inhibition was -9%.
Compound `CC1CC(C)CN(CC(C)(C)NS(=O)(=O)c2ccc(Cl)cc2)C1` (stereo not drawn) has an inhibition of -13.3%.
`CC(C)C1Cc2c(C#N)c(N)n(C)c(=S)c2CO1` (stereo not drawn) was tested, and the inhibition was -8%.
`CCC1(C)Cc2c(C#N)c(N)sc(=S)c2CO1` (stereo not drawn) showed an inhibition of 44.1%.
For `O=C1NC(=S)N(c2ccc(F)cc2)C(=O)C1=Cc1ccc([N+](=O)[O-])s1`, the inhibition was 31.5% [this sample at 5 µg/mL].
In the case of `O=C(O)CSc1nnc(-c2ccccc2)o1`, the inhibition is reported as -16.7%.
Compound `CCSc1nnc(-c2ccncc2)o1` has an inhibition of -3%.
For `COC(=O)c1cccnc1NC(=S)NNC(=O)c1ccncc1`, the inhibition was 1.4%.
Work on `CC1=NN(c2ccc(Br)cc2)C(=O)/C1=C/c1cccs1` yielded an inhibition of -1.8%.
In the case of `O=C1N=C(c2ccccc2)S/C1=C\c1cccs1`, the inhibition is reported as 5.5%.
`CCCCC(=O)Nc1cccc(NC(=O)c2ccc(Br)cc2)c1` gave an inhibition of -0.2%.
Work on `Cc1cc(C)c2nc(N3CCCN(C(=O)c4cnccn4)CC3)c(C#N)cc2c1` yielded an inhibition of 11.5%.
`Cc1cc(C)c2nc(N3CCN(C)CC3)c(C#N)cc2c1` showed an inhibition of 8.1%.
Compound `Cc1ccc(N2CCCn3c2nc2c3c(=O)n(CCN3CCOCC3)c(=O)n2C)cc1` has an inhibition of -11%.
For `N=c1oc2ccccc2cc1-c1nc2ccccc2c(=O)[nH]1`, the inhibition was 5.9%.
In the case of `O=C(/C=C/c1ccc(OCc2ccccc2)cc1)c1ccc(Br)cc1`, the inhibition is reported as -5.6% [this sample at 5 µg/mL].
For `O=C(/C=C/c1ccc(OCc2ccccc2)cc1)c1cccc(Br)c1`, the inhibition was 14.7% [this sample at 5 µg/mL].
`CC(C)(C)C1=C(C#N)C(c2ccc3c(c2)OCO3)C(C#N)=C(N)O1` (stereo not drawn) showed an inhibition of 5%.
For `CCC1=NN2C(=N)/C(=C/c3ccc(OCc4ccccc4)cc3)C(=O)N=C2S1`, the inhibition was 0.6% [this sample at 5 µg/mL].
